Rows were chosen to be rich in hits. Some 2.4% of all compounds tested hit in one or more screens of this group.
BRCT inh red – BRCT-phosphoprotein interaction inhibition (red fluorophore) | P38398 | BRCT-phosphopeptide binding, red fluorescence polarization | Potency, µM (series often up to 76.9 µM), most hits filed as inhibitors | actives 0.03% (n = 75,000) | AID 892
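Fluorescence polarization: 100 nM His-tagged BRCA1 BRCT with 100 nM TAMRA-labelled phospho-BACH1 decapeptide, phosphate buffer pH 7.3 with 150 mM NaCl, DTT, 0.01% Tween 20; 12 min RT. Binding inhibition seen as FP decrease.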
Tau filament bind – binders of human tau filaments; P10636; recombinant tau filaments, thioflavin S fluorescence, 15 h; filaments grown with octadecylsulfate alongside compound; Potency, µM (highest dose often 57.1 µM); actives 2% (n = 71,000);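 further: actives lower thioflavin S fluorescence by blocking filaments or displacing dye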
Target sequence (P10636 whole entry, looked up): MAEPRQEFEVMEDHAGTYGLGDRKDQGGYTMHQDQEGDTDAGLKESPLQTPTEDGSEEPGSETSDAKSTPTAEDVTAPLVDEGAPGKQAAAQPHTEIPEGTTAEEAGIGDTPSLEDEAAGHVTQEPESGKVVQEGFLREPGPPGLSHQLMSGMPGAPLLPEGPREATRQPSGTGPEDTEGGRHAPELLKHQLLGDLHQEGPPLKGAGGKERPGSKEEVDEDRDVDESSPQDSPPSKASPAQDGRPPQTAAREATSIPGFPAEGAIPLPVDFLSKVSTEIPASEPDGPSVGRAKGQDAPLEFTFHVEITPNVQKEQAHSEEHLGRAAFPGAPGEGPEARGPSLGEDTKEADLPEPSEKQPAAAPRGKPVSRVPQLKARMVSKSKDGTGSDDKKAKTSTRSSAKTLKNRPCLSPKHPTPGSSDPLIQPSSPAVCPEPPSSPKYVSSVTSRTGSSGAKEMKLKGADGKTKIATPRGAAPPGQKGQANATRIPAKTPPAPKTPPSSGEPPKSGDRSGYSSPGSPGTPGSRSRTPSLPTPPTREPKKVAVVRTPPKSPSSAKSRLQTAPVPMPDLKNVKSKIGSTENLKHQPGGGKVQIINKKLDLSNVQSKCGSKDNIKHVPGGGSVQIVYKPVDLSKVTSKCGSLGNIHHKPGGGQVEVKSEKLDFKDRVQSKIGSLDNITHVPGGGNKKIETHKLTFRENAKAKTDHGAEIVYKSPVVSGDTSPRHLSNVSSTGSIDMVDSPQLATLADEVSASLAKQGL
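Assay mix: 1 uM His-tagged tau, 30 uM sodium octadecylsulfate, thioflavine S dye in HEPES/NaCl/DTT buffer. Compound is added prior to the inducer. Fluorescence after 15 h at 37 C.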
DNA Pol III inh – blocks replication by bacterial DNA polymerase III holoenzyme | reconstituted DNA polymerase III holoenzyme replication, biochemical | Potency, µM (highest dose often 57.1 µM) | actives 0.25% (n = 71,000) | AID 603
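Reconstituted *E. coli* holoenzyme (0.35 nM Pol III, 1 nM beta, 154 nM SSB, 2 nM primase) was preincubated with compound for 15 min at RT. Synthesis on 1.4 nM ssM13Gori ran 35 min, then was stopped with PicoGreen/EDTA and read as dsDNA fluorescence.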
Hsp90 Hop PPI – changes Hsp90-Hop TPR2A binding signal, up or down; AlphaScreen TPR2A-His6 binding biotin-Hsp90 C-terminal peptide; Potency, µM (titrated, usually from 57 µM); actives 0.44% (n = 71,000); AID 595; active means well fitted curve in either direction with a large enough effect; inconclusive means small, poorly fitted or top-dose-only effect, or another doubt
BRCT PPI green – inhibitors of human BRCA1 BRCT-phosphoprotein interaction (green fluorophore). actives 0.05% (n = 75,000). P38398. BRCA1 BRCT-phosphopeptide binding, green fluorescence polarization. AID 875. Potency, µM (highest dose often 76.9 µM), most hits filed as inhibitors
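Fluorescence polarization: His-tagged BRCT (~35 kDa BRCA1 C-terminus, 250 nM) bound to 100 nM fluorescein-labeled phosphorylated 10-aa BACH1 peptide, pH 7.3 phosphate buffer with DTT and Tween 20. Compounds incubated 12 min at room temperature; inhibition read as lowered polarization.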
TsaE inh – YjeE (TsaE) inhibition, E. coli. purified YjeE enzyme, qHTS inhibition assay. Potency, µM. actives 0.05% (n = 71,000)
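Purified YjeE (10 uM) with BODIPY Texas Red-labeled ADP probe (2 uM); compounds pin-transferred, 15 min at room temperature. Binding inhibition read as decreased fluorescence polarization; ADP titration as control.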
Of the large screens only hits and unclear results are named; the others gave an inactive call; ! = not confirmed by another sample. Unless noted, the call rests on the fitted dose curve; in most records, active means well fitted curve in the direction sought with a large enough effect; inconclusive means small, poorly fitted or top-dose-only effect, or another doubt; inactive means no such curve, though single readings can be large; an effect the other way counts as inactive or inconclusive.

O=c1cnc2cnc(Oc3cccc(Cl)c3)nc2n1Cc1ccc(F)cc1	Tau filament bind 16µM
O=C(c1ccncc1)N1CCC[C@@]2(CCN(Cc3ccncc3)C2)C1	none
COC(=O)c1ccc(C2c3c(oc4cc(C)c(C)cc4c3=O)C(=O)N2CCCN(C)C)cc1 (stereo unspecified)	Tau filament bind 10µM
Cc1ccc2[nH]c3c(c2c1)CCc1cn[nH]c1-3	Tau filament bind 7.94µM
Cc1ccc2oc3c(c(=O)c2c1)C(c1cccc(Cl)c1)N(CCCN1CCOCC1)C3=O (stereo unspecified)	Tau filament bind 13µM
COc1cc(C(Nc2ccccn2)c2ccc3ccc(C)nc3c2O)cc(OC)c1O (stereo unspecified)	Tau filament bind 13µM, Hsp90 Hop PPI inconclusive
O=C(COC(=O)c1ccccn1)Nc1ccccc1Cl	none
Cc1cnc(CNc2ccnc(-c3ccccc3Cl)n2)cn1	none
COc1cc(CNc2ccc3[nH]c(=O)[nH]c3c2)ccc1OCC(=O)NC(C)(C)C	Tau filament bind 12.6µM
FC(F)(F)c1cc(CN2CC3(CCNCC3)C2)cc(C(F)(F)F)c1	Tau filament bind 12.6µM
NC(=O)NC(N)=O	none
COc1ccc2nc(SCC(=O)N3CCCCCC3)c(C#N)cc2c1	none
O=C(Nc1nc(-c2ccco2)c(-c2ccco2)s1)C1CC(=O)N(c2ccc3c(c2)OCCO3)C1 (stereo unspecified)	BRCT inh red inconclusive, DNA Pol III inh 10µM, Hsp90 Hop PPI inconclusive, BRCT PPI green inconclusive
Cc1cc2oc3c(c(=O)c2cc1C)C(c1ccc(C(C)C)cc1)N(CCCN1CCOCC1)C3=O (stereo unspecified)	Tau filament bind 4µM
COc1cccc(N=Cc2ccc(O)cc2O)c1	Tau filament bind 32µM
CC(=O)OCC1OC(n2cnc3c(=O)[nH]cnc32)C(OC(C)=O)C1OC(C)=O (stereo unspecified)	none (no result: Tau filament bind, DNA Pol III inh, Hsp90 Hop PPI, TsaE inh)
COCCCn1c(=N)c(C(=O)NCc2ccc3c(c2)OCO3)cc2c(=O)n3ccccc3nc21	Tau filament bind 10µM
Cc1ccc(S(=O)(=O)Nc2ccc(O)c(C(=O)O)c2)c(C)c1	none (no result: Tau filament bind, DNA Pol III inh, Hsp90 Hop PPI, TsaE inh)
COc1ccc(C(=N/O)/C(=N/O)c2ccc(OC)cc2)cc1	none
O=C(O)c1ccccc1N[C@H](c1ccccc1)c1ccc2cccnc2c1O	none
COc1ccc2nc(N3CCCC3)c(C#N)cc2c1	Hsp90 Hop PPI 25.1µM
COc1ccc(-c2nc3cnc(Oc4ccccc4)nc3n(CCC#N)c2=O)cc1	none
C=C[C@H](N)CCC(=O)O	Tau filament bind inconclusive
C[C@H](N)C(=O)OC(C)(C)Cc1ccc(Cl)cc1	none
Clc1ccc(N2CCN(Cc3c[nH]c4ncccc34)CC2)cc1	Tau filament bind 39.8µM!
CC[n+]1ccc(C)c2cc(S(=O)C(F)(F)F)ccc21 (stereo unspecified)	Tau filament bind 6.31µM
COc1ccc(N2CCN(C(=O)C(C)(C)Oc3ccc(Cl)cc3)CC2)cc1	Tau filament bind 13µM
O=C(O)CC1(CC(=O)O)Nc2ccccc2SC1=O	none
O=C1C=CC2=C3c4cc(O)c(O)cc4C[C@@]3(O)COC2=C1O	Tau filament bind inconclusive, DNA Pol III inh 0.02µM, Hsp90 Hop PPI inconclusive, TsaE inh inconclusive (no result: BRCT inh red, BRCT PPI green)
COc1ccc(-n2c(=O)c(C)nc3cnc(N(C)C)nc32)cc1	none
c1csc(CNc2nc(-c3ccoc3)nc3ccccc23)c1	Tau filament bind 25.1µM
FC(F)(F)c1cc(-c2ccco2)nc(NCc2cccnc2)n1	Tau filament bind 20µM
COCCn1c(=O)c(-c2cc(F)cc(F)c2)nc2cnc(Oc3ccccc3)nc21	Tau filament bind inconclusive
CCCCN(C(=O)c1ccc(Cl)cc1)C1CC2CCC(C1)N2C (stereo unspecified)	Tau filament bind 15.8µM
Cc1ccc(-c2cc(C(F)(F)F)n3ncc(C(=O)N4CCN(C)CC4)c3n2)cc1	Tau filament bind 3.98µM
C[C@]12CCC3c4ccc(O)cc4CCC3[C@@H]1CCC2=O (stereo partly specified)	none
COC1=CC(C)C2CC3OC(=O)CC4C(C)=C(OC)C(=O)C([C@]2(C)C1=O)[C@]34C (stereo partly specified)	none (no result: Tau filament bind, DNA Pol III inh, Hsp90 Hop PPI, TsaE inh)
O=S1(=O)CCN(Cc2ccccn2)CC1	none
COCCCn1c(=N)c(C(=O)NCc2ccc3c(c2)OCO3)cc2c(=O)n3cccc(C)c3nc21	Tau filament bind 3.2µM
O=C1C(C=NCCCn2ccnc2)=C(O)c2ccccc21	Hsp90 Hop PPI 3.2µM
O[C@@H]1CC[C@H]2Cc3ccccc3N=C21	Tau filament bind inconclusive (no result: BRCT inh red, BRCT PPI green)
O=C(Nc1ccc2c(c1)OCO2)C1(S(=O)(=O)c2ccc(Cl)cc2)CC1	Tau filament bind 16µM
C[C@@]12C(=O)OC(=O)[C@@]1(C)[C@@H]1CC[C@@H]2O1	Tau filament bind 32µM
CC(=O)c1ccc2c3c(ccc(O)c13)CC2	Tau filament bind 4µM, Hsp90 Hop PPI inconclusive
COCCNC(=O)c1ccc(-n2c(=O)c(=O)[nH]c3ccccc32)cc1	none (no result: Tau filament bind, DNA Pol III inh, Hsp90 Hop PPI, TsaE inh)
CCc1nnc2n1N=C(c1ccc(-c3cc(Cl)ccc3Cl)o1)CS2	Tau filament bind 15.8µM
COc1ccc(-n2c(=O)c(C)nc3cnc(Oc4ccccc4)nc32)cc1	none
c1ccc(-c2cc(-c3nc(-c4cccnc4)no3)c3ccccc3n2)cc1	Tau filament bind 4µM
O=c1cnnc(SCCc2ccccc2)[nH]1	Tau filament bind 7.94µM
O=C(O)c1cccc(N=Nc2c(S(=O)(=O)O)ccc3c2C(=O)c2ccccc2C3=O)c1O	Tau filament bind 3.16µM
CCN1C(=C2C(=O)c3ccccc3C2=O)C=Cc2ccccc21	Tau filament bind 12.6µM
O=C(CSc1nnc(-c2ccccc2)o1)c1nnc(-c2ccccc2)o1	Tau filament bind 3.98µM
Cc1nn2c(c1-c1ccccc1)NC1=C(C(=O)CCC1)C2c1cccnc1 (stereo unspecified)	none
COC(=O)c1ccc(C(NC(=O)OCc2ccccc2)/C(=C/[C@@H](C)C(=O)NCc2ccc(-c3ccccc3)cc2)c2cccnc2)cc1 (stereo partly specified)	none
Brc1ccc2ncnc(Nc3ccc(N4CCOCC4)cc3)c2c1	Tau filament bind 16µM
Cc1ccc2nsnc2c1S(=O)(=O)N1CCN(Cc2ccc3c(c2)OCO3)CC1	Tau filament bind 15.8µM
CS(=O)(=O)N(CC(=O)Nc1ccc2c(c1)OCO2)Cc1ccc(Cl)cc1	Tau filament bind inconclusive
CC1C(NC(=O)/C(=N/OC(C)(C)C(=O)O)c2csc(N)n2)C(=O)N1S(=O)(=O)O (stereo unspecified)	none (no result: Tau filament bind, DNA Pol III inh, Hsp90 Hop PPI, TsaE inh)
Cc1nc2ccccc2c2nc3ccccc3n12	none
COc1cc2c3c(c1)/C(=C1/SC(NC(C)=O)=NC1=O)C(=O)N3C(C)(C)C=C2C	Hsp90 Hop PPI 25µM
Cc1cccc(CNc2cc(-c3ccc(C(=O)N(C)C)cc3)ncn2)c1	none
CC(C)=CCC/C(C)=C/C=O	none
CC(=O)O[C@H](CC(=O)O)C[N+](C)(C)C	Tau filament bind 39.8µM
